The values below come from PubChem BioAssay (NCI).

Molecules are shown by their SMILES. About 83,000 compounds went through this panel and 20% of them were active in at least one assay; those are over-represented in the sample as a whole.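 Single-concentration screen, 48 h exposure, 96-well plates. Endpoint: percent growth. Below 10 = active.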 A number with no mark means an inactive call. Activity calls are given as the source filed them.

Some test systems named below: HCT-15 colon; HT29 colon; U251 CNS; PC-3 prostate; SK-MEL-5 melanoma; UACC-62 melanoma; LOX IMVI melanoma; SK-MEL-28 melanoma; SNB-19 CNS.
Test in all cases: NCI-60 one-dose screen, 48 h (100 = growth as untreated, 0 = no growth, -100 = all killed)
Holding throughout (conditions): 10 µM unless noted

On to `O=C(Nc1ccc(NCCN2CCOCC2)nc1)c1ccc([N+](=O)[O-])cc1`, for which the growth is 105% in the assay with HCT-15 colon; 101% in the assay on HT29 colon; 102% in the assay on U251 CNS; 98.5% in the assay with PC-3 prostate; 98.7% with SK-MEL-5 melanoma; 94.6% in the assay on UACC-62 melanoma. Also, the growth with LOX IMVI melanoma is 102%; with SK-MEL-28 melanoma it was 115%.
Regarding `Brc1cccc(-c2cc(-c3ccc4c(c3)OCCCO4)[nH]n2)c1`, the growth in the assay on HCT-15 colon is 29.7% [25 µM]; in the assay with HT29 colon, 12.7% [25 µM]; in the assay on U251 CNS, 47.4% [25 µM]; in the assay with PC-3 prostate, 55.9% [25 µM]; in the assay on SK-MEL-5 melanoma, 39.1% [25 µM]; in the assay with UACC-62 melanoma it was 60.2% [25 µM]. Also, the figures for the growth in the assay with LOX IMVI melanoma and in the assay on SK-MEL-28 melanoma were 43.9% [25 µM] and 76.5% [25 µM], respectively.
As to `COc1ccc(C(=O)N2NC(=O)/C(=C/c3ccc(Br)cc3)N=C2c2ccccc2)cc1`, the growth in the assay on HCT-15 colon is 94.8%; with HT29 colon it was 93.2%; in the assay on SNB-19 CNS, 87.4%; in the assay on U251 CNS, 72.9%; in the assay on SK-MEL-5 melanoma, 93.8%; in the assay with UACC-62 melanoma, 68.3%. Moreover, the growth in the assay with LOX IMVI melanoma is 87.9%; with SK-MEL-28 melanoma, 94.5%.
Regarding `COc1cccc(CC(C)=C(c2ccc(OCCN(C)C)cc2)c2ccc(OCCN(C)C)cc2)c1`, the growth is -37.8% (active) in the assay on HCT-15 colon; -72.7% (active) in the assay with HT29 colon; -77.8% (active) in the assay with U251 CNS; 15.6% in the assay with PC-3 prostate; -95.1% (active) in the assay with SK-MEL-5 melanoma; -90.7% (active) in the assay on UACC-62 melanoma. In addition, the growth with LOX IMVI melanoma was -84.3% (active).
Regarding `C=C1c2nc3ccccc3n2C=C(c2ccc(Cl)cc2)N1Cc1ccccc1`, the growth in the assay with HCT-15 colon is 78.2%; with HT29 colon, 77.4%; in the assay on SNB-19 CNS, 85.3%; in the assay on U251 CNS it was 90.9%; in the assay on SK-MEL-5 melanoma it was 79.1%; in the assay with UACC-62 melanoma, 71%. Also, the growth was 90.5% in the assay on LOX IMVI melanoma and 147% in the assay with SK-MEL-28 melanoma.
Consider `COc1ccc(C(=O)c2cc(OC)c(OC)c(OC)c2OC)cc1O`, for which the growth in the assay with HCT-15 colon is 30.2%; in the assay with HT29 colon it was 55.6%; in the assay with SNB-19 CNS, 40.6%; in the assay on U251 CNS, 33.4%; with PC-3 prostate, 68.4%; with UACC-62 melanoma, 40.3%. The growth in the assay with LOX IMVI melanoma is 38.7%; in the assay on SK-MEL-28 melanoma it was 45.6%.
Regarding `COc1cc(NC(N)=NCCC(C)(C)c2ccc(C(F)(F)F)cc2)ncc1C#N`, the growth with HCT-15 colon is 14.6%; in the assay on HT29 colon, -37% (active); in the assay with U251 CNS it was -37.4% (active); with PC-3 prostate, 25.4%; in the assay with SK-MEL-5 melanoma, -80.2% (active); in the assay with UACC-62 melanoma, 10.4%. Further, the growth was 18.3% with LOX IMVI melanoma and -55.6% (active) in the assay with SK-MEL-28 melanoma.
With `COc1cccc(/C=C2\Oc3cc(OCCCN4CCCC4)ccc3C2=O)c1OC`, the growth with HCT-15 colon is 76.2%; in the assay with HT29 colon it was 48.6%; in the assay on SNB-19 CNS, 102%; in the assay on U251 CNS, 93.2%; with PC-3 prostate, 91.9%; with UACC-62 melanoma, 98.9%. Also, the results for the growth in the assay with LOX IMVI melanoma and in the assay on SK-MEL-28 melanoma were 89.2% and 105%, respectively.
`CCNc1nc(S(=O)(=O)CC)nc2ccccc12`: the growth with HCT-15 colon is 92.3%; in the assay on HT29 colon, 95.5%; in the assay with U251 CNS, 101%; in the assay with PC-3 prostate it was 96.8%; in the assay with SK-MEL-5 melanoma, 90.8%; in the assay with UACC-62 melanoma, 90.8%. Also, the growth in the assay on LOX IMVI melanoma was 101%; in the assay on SK-MEL-28 melanoma, 108%.
On to `CCOC(=O)C1C(=O)C=C(c2ccc(OC)cc2)CC1c1sc(N(C)Cc2ccccc2)nc1Cl` (stereo unspecified), for which the growth in the assay on HCT-15 colon is 93.3%; in the assay on HT29 colon it was 88.1%; in the assay with U251 CNS, 84.8%; in the assay on PC-3 prostate, 62.9%; with SK-MEL-5 melanoma, 81%; in the assay with UACC-62 melanoma, 46.1%. Besides, the values for the growth with LOX IMVI melanoma and in the assay on SK-MEL-28 melanoma were 92.1% and 93.7%, respectively.
As to `CC(=O)OC[C@]12CC[C@H]3[C@@H](C[C@H]4O[C@]45CC=CC(=O)[C@]35C)[C@]1(O)CC[C@@]2(O)[C@@](C)(O)C1CC(C)=C(C)C(=O)O1` (stereo partly specified), the growth was 0% (active) in the assay on HCT-15 colon; -21.2% (active) in the assay with HT29 colon; -14.5% (active) with U251 CNS; 2.94% (active) in the assay on PC-3 prostate; -78.7% (active) in the assay on SK-MEL-5 melanoma; -71.1% (active) in the assay with UACC-62 melanoma. The values for the growth in the assay with LOX IMVI melanoma and in the assay on SK-MEL-28 melanoma were -74.9% (active) and -49.9% (active), respectively.
Turning to `COc1cccc(-c2nc3sccn3c2-c2ccnc(NCCCNS(=O)(=O)c3ccc(F)cc3)c2)c1`, the growth was 19.4% in the assay with HCT-15 colon; 44.4% with HT29 colon; 55.5% in the assay with U251 CNS; 9.93% (active) in the assay on PC-3 prostate; -39.3% (active) in the assay with SK-MEL-5 melanoma; -38.3% (active) in the assay with UACC-62 melanoma. Further, the growth is 23.1% in the assay with LOX IMVI melanoma and 52.1% in the assay on SK-MEL-28 melanoma.
For `O=C(Nc1cccc(-n2cc(-c3ccncc3)c(-c3ccc(Cl)c(O)c3)n2)c1)c1ccc(N2CCOCC2)c(C(F)(F)F)c1`, the growth in the assay on HCT-15 colon is 26.2%; in the assay with HT29 colon, 98%; with U251 CNS it was 11.8%; with PC-3 prostate it was 27.2%; with SK-MEL-5 melanoma, 50.8%; in the assay on UACC-62 melanoma, 49.2%. Further, the growth in the assay with LOX IMVI melanoma was 9.98% (active); in the assay with SK-MEL-28 melanoma it was 1.14% (active).
In the case of `COc1ccc(/C=C2\N=C(c3ccccc3)N(C(=O)c3ccccc3O)NC2=O)cc1`, the growth was 104% in the assay on HCT-15 colon; 104% in the assay with HT29 colon; 96.6% in the assay on SNB-19 CNS; 94.2% in the assay with U251 CNS; 101% with SK-MEL-5 melanoma; 82.8% with UACC-62 melanoma. Besides, the growth in the assay with LOX IMVI melanoma was 95.6%; with SK-MEL-28 melanoma it was 109%.
Take `CCCCN(CCCC)C(=N)c1ccnc2ccccc12`: the growth in the assay with HCT-15 colon was 101%; with HT29 colon, 89.1%; in the assay with U251 CNS, 107%; in the assay with PC-3 prostate it was 105%; with SK-MEL-5 melanoma, 119%; in the assay on UACC-62 melanoma, 111%. Moreover, the growth in the assay with LOX IMVI melanoma was 101%.
Regarding `COc1cc(-c2nc(N=Nc3c(O)[nH]c4ccc(Br)cc34)[nH]c(=O)c2C#N)cc(OC)c1OC`, the growth was 98.6% in the assay with HCT-15 colon; 106% in the assay on HT29 colon; 100% in the assay on SNB-19 CNS; 99.7% with U251 CNS; 98.8% with PC-3 prostate; 96.1% with UACC-62 melanoma. In addition, the growth with LOX IMVI melanoma is 98.2%; in the assay on SK-MEL-28 melanoma it was 111%.
